Only some compounds are listed: those with a hit (about 2.5% of all), similar ones and a draw of the others.
PG9 binder: PG9 antibody binding by small molecule | 360,000 compounds, 0.43% hits | TR-FRET gp120-PG9 antibody binding | inhibition, % at 6.7 µM; in the data active = inhibition above about 8.5%
Exocytosis inh: lytic granule exocytosis inhibition. TALL-104 LAMP-1 surface exposure, flow cytometry; cells stimulated with thapsigargin and PMA. inhibition, % at 10 µM. 360,000 compounds, 0.66% hits;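 active = inhibition above about 55%, limit read from the data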
ABCB6 inh 2: inhibitors of human ABC transporter ABCB6 | Q9NP58 | K562-ABCB6 porphyrin accumulation, flow cytometry, 1 h; active compounds read low | fluorescence ratio to DMSO, % at 10 µM | 360,000 compounds, 0.19% hits;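 active = fluorescence ratio to DMSO below 75%, the collection mean minus 3 SD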;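 also: signal is porphyrin accumulated inside mitochondria; 100% equals median channel fluorescence of DMSO control wells; lower ratio means ABCB6 inhibition with less porphyrin fluorescence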
Target sequence (Q9NP58 whole entry, looked up): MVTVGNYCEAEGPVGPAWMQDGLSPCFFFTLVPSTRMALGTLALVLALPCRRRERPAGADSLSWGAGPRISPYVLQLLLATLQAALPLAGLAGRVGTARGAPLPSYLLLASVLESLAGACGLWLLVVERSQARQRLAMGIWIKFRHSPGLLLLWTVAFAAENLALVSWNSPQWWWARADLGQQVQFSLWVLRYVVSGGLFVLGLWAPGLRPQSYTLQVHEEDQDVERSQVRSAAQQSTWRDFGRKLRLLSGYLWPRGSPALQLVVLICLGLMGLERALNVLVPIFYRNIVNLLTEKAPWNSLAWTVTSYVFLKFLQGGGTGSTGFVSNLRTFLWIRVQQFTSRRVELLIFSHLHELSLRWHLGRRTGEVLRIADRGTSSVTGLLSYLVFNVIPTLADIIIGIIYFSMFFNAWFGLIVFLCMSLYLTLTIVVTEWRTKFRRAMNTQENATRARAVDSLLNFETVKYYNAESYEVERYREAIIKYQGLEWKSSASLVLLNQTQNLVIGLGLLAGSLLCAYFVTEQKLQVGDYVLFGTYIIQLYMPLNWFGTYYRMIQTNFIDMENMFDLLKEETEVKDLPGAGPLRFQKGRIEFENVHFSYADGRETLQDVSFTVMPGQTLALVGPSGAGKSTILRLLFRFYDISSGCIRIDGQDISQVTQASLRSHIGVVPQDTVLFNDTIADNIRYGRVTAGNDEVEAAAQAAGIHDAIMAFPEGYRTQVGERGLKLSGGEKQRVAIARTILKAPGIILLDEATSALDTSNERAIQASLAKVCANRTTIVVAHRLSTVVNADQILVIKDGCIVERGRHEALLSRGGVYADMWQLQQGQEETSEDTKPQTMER
rCAG binder: r(CAG) repeat RNA binding. TO-PRO-1 dye displacement fluorescence. inhibition, % at 3 µM. 370,000 compounds, 1.3% hits;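 active = inhibition above the plate cutoff, the mean of all test compounds on that plate plus 3 SD, cut at about 35% in these data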;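 also: 0% = DMSO alone and 100% = 100 µM mitoxantrone as full dye displacement; higher means more dye released from RNA so lower well fluorescence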
rCAG binder conf: r(CAG) RNA repeat binding, confirmation | TO-PRO-1 dye displacement fluorescence | 4,300 compounds, 70% hits | inhibition, % at 3 µM | shares compounds with rCAG binder;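 active = inhibition above a per-plate cutoff, the mean inhibition of sample wells plus 3 SD, cut at about 35% in these data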;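 also: loss of TO-PRO-1 fluorescence as compound displaces dye from 1x1 AA loop RNA; 0% = DMSO only wells and 100% = 100 µM mitoxantrone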
dCAG dye counter: DNA CAG dye complex inhibition counter-screen; 4,300 compounds, 94% hits; AID 652068; inhibition, % at 3 µM; d(CAG) DNA oligo TO-PRO-1 dye displacement, fluorescence; shares compounds with rCAG binder;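 active = inhibition above its plate's cutoff, the mean test-well inhibition plus 3 SD, cut at about 4.8% in these data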;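 also: 0% = DNA dye mix with DMSO and 100% = 100 µM mitoxantrone; hits displace the dye from DNA and so lower well fluorescence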
* marks the source's active call; other numbers are inactive results; . = no result shown.

SMILES	PG9 binder	Exocytosis inh	ABCB6 inh 2	rCAG binder	rCAG binder conf	dCAG dye counter
CC(OC(=O)CNC(=O)COc1ccccc1)C(=O)N(C)Cc1ccccc1 (stereo unspecified)	0.5	7.5	95.0	-4.7	.	.
O=C(/C=C/c1ccco1)NC(=S)Nc1cccc(-c2nc3ccccc3o2)c1	0.2	-0.6	96.0	35.0*	21.8	12.7*
C[C@@H]1CN([C@@H](C)CO)S(=O)(=O)c2ccc(Br)cc2O[C@H]1CN(C)C(=O)Nc1ccc2c(c1)OCO2	0.9	8.3	104.0	3.0	.	.
Cc1cc(NS(=O)(=O)c2ccc(NC(=O)/C=C/c3c(F)cccc3Cl)cc2)no1	-2.2	0.6	85.0	62.9*	50.5*	18.8*
Cc1ccccc1NC1=C/C(=N\S(=O)(=O)c2ccc(C(=O)O)cc2)c2ccccc2C1=O	-6.2	-2.1	104.0	32.0	.	.
OC(c1ccccc1)(c1nc(-c2ccccc2)cs1)C(F)(F)F (stereo unspecified)	-0.4	-8.1	96.0	1.2	.	.
Clc1cccc(Cc2c(-c3cccc(Br)c3)nc3ccc(Br)cn23)c1	1.1	-2.4	96.0	52.4*	39.1*	9.1*
Nc1ccc(C(=O)N/N=C\c2cc(N=Nc3cccc4ccccc34)ccc2O)cc1	0.4	-3.7	96.0	39.1*	28.6	15.2*
COc1cc2[nH]c(=S)nc(Nc3ccc(NC(C)=O)cc3)c2cc1OC	-6.3	0.6	93.0	37.1*	7.7	6.4*
Brc1cccc(-c2nc3ccc(Br)cn3c2Cc2ccccc2)c1	2.9	-0.1	103.0	48.7*	11.6	6.2*
COc1cc(C=Nn2c(-c3ccccc3F)n[nH]c2=S)ccc1OCc1ccccc1	.	.	.	53.0*	48.1*	11.9*
COCCCn1c(=O)/c(=C/c2ccccc2OC(F)F)s/c1=C(\C#N)C(=O)NCCOC	0.0	-4.1	95.0	1.9	.	.
O=C(CSc1nc2ccccc2s1)Nc1cc(S(=O)(=O)N2CCOCC2)ccc1O	1.4	-2.0	105.0	48.8*	39.7*	15.9*
N#C/C(=C\c1ccc([N+](=O)[O-])o1)C(=O)Nc1ccc(F)cc1	-3.8	86.2*	147.0	51.6*	29.6	14.0*
CCN(C(=O)c1cc2c(=O)[nH]c3ccc(C)cc3c2s1)c1cccc(C)c1	0.1	-0.4	98.0	4.0	.	.
CCCC#C/C(CCC)=C1\c2ccccc2C(=O)N1c1ccccc1	-2.3	.	.	7.2	.	.
CCOc1ccccc1N1CC(C(=O)NCCOc2ccccc2OC)CC1=O (stereo unspecified)	-0.6	5.9	99.0	-4.9	.	.
COc1ccc(/C(O)=C2/C(=O)C(=O)N(c3ccccn3)C2c2ccc(F)cc2)cc1 (stereo unspecified)	5.2	1.5	95.0	3.8	.	.
O=C(CSc1nc2ccccc2s1)NNC(=S)Nc1ccc(Br)cc1	0.4	-2.7	90.0	53.3*	61.0*	22.3*
Cc1nc2c(C(=O)O)cnn2c(C)c1Cc1ccccc1F	-2.4	0.2	92.0	2.2	.	.
Cc1cc(C)n(-c2nc(SCC(=O)O)c3c4c(sc3n2)COC(C)(C)C4)n1	2.4	-4.5	102.0	9.4	.	.
Cc1noc(C)c1C(=O)N1CCC1(C)C(=O)NS(=O)(=O)c1cccc(F)c1 (stereo unspecified)	0.5	27.4	88.0	0.4	.	.
O=c1cc(CSc2ccccc2)[nH]c2ccccc12	-0.1	-9.0	98.0	1.0	.	.
O=C(Nc1cccc(NC(=O)c2ccc(Br)o2)n1)c1ccc(Br)o1	0.1	-4.0	94.0	6.2	.	.
COc1cccc(-c2nnc(Nc3nc4c(F)cccc4s3)o2)c1	2.6	3.5	98.0	73.4*	67.0*	22.8*
SMILES	PG9 binder	Exocytosis inh	ABCB6 inh 2	rCAG binder	rCAG binder conf	dCAG dye counter
CCOc1ccc(Oc2ccc(NS(=O)(=O)c3cc(C(=O)O)ccc3Cl)cc2)cc1	0.8	-6.8	97.0	38.3*	38.7*	10.9*
Cc1ccc(S(=O)(=O)N2CCCCC2CCNC(=O)C(=O)NCc2ccccc2)cc1 (stereo unspecified)	0.1	-0.1	98.0	-8.2	.	.
Cc1ccc(-c2nnc(SCC(=O)c3ccc(O)c(O)c3)n2-c2ccc(Cl)cc2)cc1	.	.	.	40.9*	42.6*	17.4*
CCCCC(CC)CNC(=O)CN1C(=O)NC2(CCc3ccccc32)C1=O (stereo unspecified)	-1.3	6.9	98.0	-9.8	.	.
Cc1cccc2cc(/C=N/Nc3ccc(C(=O)O)cc3)c(Cl)nc12	-0.5	8.9	97.0	47.4*	42.8*	10.6*
CCN(CC)S(=O)(=O)c1ccc(O)c(NC(=O)c2ccc(N3CCOCC3)c([N+](=O)[O-])c2)c1	-2.9	1.5	99.0	52.9*	43.5*	12.7*
COCc1cc(C)nc(Nc2ccc(C)cc2C)c1C#N	-1.2	-2.6	98.0	-1.3	.	.
O=C(Nc1ccc(S(=O)(=O)Nc2cnc3ccccc3n2)cc1)c1ccc(Cl)c([N+](=O)[O-])c1	-1.9	-8.8	99.0	78.7*	66.7*	30.0*
CCOc1ccc(C2/C(=C(\O)c3ccc(OC)c(OC)c3)C(=O)C(=O)N2c2cc(C)on2)cc1OC (stereo unspecified)	-0.3	-3.7	111.0	12.2	.	.
CCOc1cc(C(c2c(C)[nH][nH]c2=O)c2c(C)[nH][nH]c2=O)ccc1OCc1ccc([N+](=O)[O-])cc1	0.2	3.6	97.0	39.3*	42.0*	13.6*
Cc1ccc(C(=O)O)cc1-c1ccc(/C=C2\SC(=O)N(CC(=O)Nc3ccccc3)C2=O)o1	-1.8	-1.4	101.0	42.1*	89.4*	66.1*
O=C(/C=C/c1ccco1)NC(=S)Nc1cccc([N+](=O)[O-])c1	-0.2	1.1	95.0	53.7*	33.5	18.4*
O=C(CCS(=O)(=O)Cc1cccc(Cl)c1)NCCc1ccccc1	-0.5	-2.0	98.0	-5.0	.	.
O=C1NN(c2ccc(Cl)c(Cl)c2)C(=O)/C1=C/c1ccc(-c2ccccc2C(=O)O)o1	-3.4	-8.2	102.0	73.3*	66.5*	26.4*
Cc1ccc2c(COC(=O)C3CSC4(C)CCC(=O)N34)cc(=O)oc2c1C (stereo unspecified)	0.6	2.3	97.0	3.5	.	.
N#C/C(=C\c1ccc(N2CCOCC2)o1)c1nc2ccccc2[nH]1	-25.8	-0.1	105.0	-45.7	.	.
COC(=O)C[C@@H]1CC[C@@H](NS(=O)(=O)c2ccc(OC)cc2)[C@@H](CO)O1	-1.8	-6.0	.	0.9	.	.
CCN(C(=O)CSc1cc(-c2ccccc2)c2ccc(OC)cc2n1)C1CCS(=O)(=O)C1 (stereo unspecified)	1.6	8.0	99.0	12.4	.	.
Cc1c(C(=O)Nc2cc(F)ccc2F)sc2nc3n(c(=O)c12)CCCCC3	1.2	-2.4	93.0	1.4	.	.
Cc1occc1C(=O)NN1C(=O)C2C3CCC(O3)C2C1=O (stereo unspecified)	-2.8	-1.6	100.0	-0.8	.	.
O=C(CSc1nnc(SCc2cccc3ccccc23)s1)Nc1ccc(C(=O)O)cc1	-2.6	0.6	95.0	67.0*	68.2*	30.2*
O=C(Nc1c(C(=O)O)[nH]c2ccccc12)c1cccc(C(F)(F)F)c1	-1.5	4.6	92.0	38.8*	20.8	2.7
